Experiments:
Assay type in all cases: functional
[1] = target: Solute carrier family 2, facilitated glucose transporter member 1 (Homo sapiens) (UniProt P11166); test: ST_JUDE_LEISH: Cytotoxicity at 2uM final concentration against transgenic Leishmania Mexicana promastigotes LmGLUT1 that are glucose transport deficient and complemented with the human glucose transporter GLUT1. Activity is measured by DNA content using SYBR green in vitro
[2] = target: Hexose transporter 1 (Plasmodium falciparum) (UniProt O97467); test: ST_JUDE_LEISH: Cytotoxicity at 2uM final concentration against transgenic Leishmania Mexicana promastigotes LmPfHT that are glucose transport deficient and complemented with the Plasmodium falciparum hexose transporter. Activity is measured by DNA content using SYBR green in vitro
[3] = target: Glucose transporter (Leishmania mexicana) (UniProt O61059); test: ST_JUDE_LEISH: Cytotoxicity at 2uM final concentration against transgenic Leishmania Mexicana promastigotes LmGT2 that are glucose transport deficient and complemented with the L. Mexicana glucose transporter 2. Activity is measured by DNA content using SYBR green in vitro

Sequence of Solute carrier family 2, facilitated glucose transporter member 1 (Homo sapiens) (P11166 whole entry): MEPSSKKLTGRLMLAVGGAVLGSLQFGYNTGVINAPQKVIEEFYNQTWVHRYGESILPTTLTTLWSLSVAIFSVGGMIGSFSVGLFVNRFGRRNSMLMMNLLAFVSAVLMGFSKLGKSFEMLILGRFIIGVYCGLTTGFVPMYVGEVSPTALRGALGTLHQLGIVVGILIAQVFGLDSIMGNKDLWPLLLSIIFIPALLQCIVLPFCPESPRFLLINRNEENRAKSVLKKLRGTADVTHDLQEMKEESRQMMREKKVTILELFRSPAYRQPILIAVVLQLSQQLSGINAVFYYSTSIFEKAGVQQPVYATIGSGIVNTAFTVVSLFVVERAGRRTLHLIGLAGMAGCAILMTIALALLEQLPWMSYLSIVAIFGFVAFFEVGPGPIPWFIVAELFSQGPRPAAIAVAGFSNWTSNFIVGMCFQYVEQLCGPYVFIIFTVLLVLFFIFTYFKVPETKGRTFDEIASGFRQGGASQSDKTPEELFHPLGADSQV

Compound | inhibition [1] | inhibition [2] | inhibition [3]
CCN(CC)CCN1C(=O)c2oc3ccc(F)cc3c(=O)c2C1c1cccc(Cl)c1 (centres undefined) | -2.07% | 2.22% | 4.25%
CCOc1cc(O)c(-c2nc(N)ncc2-c2ccc3c(c2)OCCO3)cc1CC | 9.25% | 11% | 4.66%
COc1ccc(C2=CCN(c3ccc(Cl)c(Cl)c3)C2=O)cc1OCCN1CCCCC1 | 3.36% | 1.21% | -4.01%
Cc1ccc(C2CCN(CCCCNC(=O)c3ccc(NC(=O)c4ccc(Cl)cc4)cc3)CC2)c(OCC(F)(F)F)c1 | 0.04% | 1.32% | 0.66%
O=C(NCC1CCCCC1)c1cc(=O)c2ccccc2o1 | 8.02% | 10.2% | 11.7%
Nc1nc(N)c2c3c(cnc2n1)CCCC3 | 9.74% | 9.11% | 10.8%
COc1ccc(-n2nc(C(=O)NCc3ccccc3OC)c3ccccc3c2=O)cc1 | 8.08% | 6.04% | 2.98%
Cc1nc(-c2nc(N3CCC(C(N)=O)CC3)ncc2-c2ccsc2)sc1C | 8.94% | 7.69% | 6.73%
CN1CCC(N(Cc2ccc(-c3ccc(C(F)(F)F)cc3)nc2)C(=O)Cn2c(CCc3cccc(F)c3F)cc(=O)c3ccccc32)CC1 | 6.73% | 6.06% | 7.68%
COc1ccc2c(N/N=C/c3ccccc3[N+](=O)[O-])ccnc2c1 | 4.94% | -0.53% | 3.75%
CC(C)CCN1CCC(Oc2ccc(NC(=O)c3cccs3)cc2Cl)C1 (centres undefined) | 10.2% | 11.8% | 9.02%
Cc1cc(N[C@@H](CC(C)C)C(=O)NCc2cccc(F)c2)nc(Nc2ccccc2)n1 | 4.15% | 2.87% | 1.1%
COc1cc(NC(=O)N2CCOC(CCN3CCC4(CCc5ccccc54)CC3)(c3ccc(Cl)c(Cl)c3)C2)cc(OC)c1 (centres undefined) | 3.64% | 1.66% | 1.53%
Cc1cccc(C)c1CNc1cccc(-c2nc(C)c(C)[nH]2)c1 | 5.39% | 4.77% | 1.97%
CCCNCc1ccc(-c2ccc(CN(CCOC)C(=O)c3ccco3)cc2)nc1 | 0.5% | 0.17% | 2.77%
CC(C)CC1(C(=O)OC(C)(C)C)CC(C(=O)OC(C)(C)C)C(c2cccs2)N1C(=O)c1ccc(C(C)(C)C)cc1 (centres undefined) | 3.89% | 3.12% | 2.67%
O=C(C=Cc1cccc(F)c1)NC1CCC(CCN2CCc3ccc(-c4cnccn4)cc3CC2)CC1 (centres undefined) | 14.4% | 14.2% | 13.1%

Compound | inhibition [1] | inhibition [2] | inhibition [3]
Nc1ncnc2c1ncn2C(CO)Cc1ccc(O)cc1 (centres undefined) | 9.32% | 6.45% | 8.36%
COc1ccc2nccc([C@@H](O)CN3CCC(NC(=O)c4cccc(-c5cc(C)no5)c4)CC3)c2c1 | 1.35% | 0.14% | 0.08%
CN1CCN(CC(O)CNC(=O)Nc2ccc(Cl)cc2)CC1 (centres undefined) | 5.3% | 5.03% | 2.94%
Cc1cc2ccccc2n1CC(=O)N1CC(C(=O)N2CCCCC2)Oc2ccccc21 (centres undefined) | -0.25% | 3.02% | 2.89%
CC(C)C(=O)ONC1=NC(C)(C)N(OCCCOc2cc(Cl)c(Cl)cc2Cl)C(NOC(=O)C(C)C)=N1 | -0.37% | 1.64% | -0.44%
OC(CNc1ccnc(Nc2ccc(Cl)cc2)n1)c1ccc(C(F)(F)F)cc1 (centres undefined) | 4.91% | 4.91% | 2.64%
CN(C)CCCN1C(=O)c2[nH]nc(-c3ccc(Cl)cc3O)c2C1c1ccc(Cl)cc1 (centres undefined) | 0.82% | 0.66% | 1.69%
O=C(NCc1cccc(Cl)c1)c1ccc(CNC2CCN(Cc3ccccc3)CC2)cc1 | -1.21% | -0.25% | 2.18%
Cn1c(N)c(C(=O)CSc2nnc(-c3cccs3)n2Cc2ccccc2)c(=O)n(C)c1=O | 10.1% | 8.98% | 8.86%
CC1CCN(Cc2c(O)ccc3c(CN4CCC(C)CC4)c(O)ccc23)CC1 | 4.79% | 6.78% | 6.37%
COc1cc(N)cc2sc(N)nc12 | -1.04% | 0.54% | 0.08%
COc1cc(Cc2cnc(N)nc2N)cc(OCCCCCCC(=O)O)c1OC | 0.12% | -0.55% | -0.96%
Cc1cc(N[C@@H](CC(C)C)C(=O)Nc2ccccc2)nc(NCc2ccccc2C)n1 | 8.7% | 8.35% | 5.01%
C=CC[C@H](C[C@H](O)[C@H](Cc1ccccc1)NC(=O)c1nn(-c2ccccc2)nc1C)C(=O)NC1CCCCC1 | 2.06% | 2.34% | 2.36%
CCCN1CCN(CCNC(=O)c2cccc(Nc3nccc(Nc4ccc(Oc5ccccc5)cc4)n3)c2)CC1 | 0.38% | 0.74% | 1.04%
O=C(/C=C/c1ccc(Cl)cc1)NCCCCCN1CCCN(C(=O)Nc2ccc(Cl)c(C(F)(F)F)c2)CC1 | 1.83% | 2.68% | 2.81%

— ChEMBL document CHEMBL3433997, “St. Jude Leishmania screening dataset” (2016)
